Screening data from PubChem.
A selection: hits, their analogues and other compounds. The true share with any hit is near 1.4%.
PTPN22 inh 2: PTPN22 phosphatase inhibitors, primary screen, biochemical, DiFMUP fluorescence, 2 µM; recombinant LYP catalytic domain; inhibition, % at 2 µM; hit rate 0.21% among 96,000; AID 640, 2007;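 active = inhibition at 2 µM at or above a set limit, the screen mean plus 3 SD, cut at about 24% in these data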
GALR2 antag: GALR2 antagonists in receptor-expressing cells, primary screen | Galanin receptor type 2 (Homo sapiens), O43603 | AID 828, 2007 | inhibition, % at 4 µM | antagonist mode | hit rate 0.39% among 140,000; in the data active = inhibition above about 27%;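 note: cells stimulated with galanin 1-16 at roughly its EC80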
LYP act: LYP phosphatase activators, primary screen, biochemical, DiFMUP fluorescence, 2 µM; Tyrosine-protein phosphatase non-receptor type 22 (Homo sapiens), Q9Y2R2; recombinant LYP; 0 = plate median, 100 = signal doubled; activation, % at 2 µM; hit rate 0.11% among 96,000; AID 697, 2007;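 active = activation at 2 µM above a set limit, the mean plus 5 SD, cut at about 37% in these data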
GALR2 ag: GALR2 receptor agonists, primary screen, cell-based | activation, % (test concentration not listed) | hit rate 0.48% among 140,000 | Galanin receptor type 2 (Homo sapiens), O43603 | GALR2-expressing cells, agonist activation read-out; in the data active = activation above about 5%, passing the limit was not always enough
S1P2 antag: human S1P2 receptor antagonists, primary screen, cell-based | inhibition, % at 5 µM | cell-based S1P2 antagonist assay, inhibition at 5 uM | Sphingosine 1-phosphate receptor 2 (Homo sapiens), O95136 | hit rate 0.21% among 97,000; in the data active = inhibition above about 45%;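 note: CRE beta-lactamase reporter cells expressing human S1P2 stimulated with S1P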
Target sequence (O95136 whole entry, looked up): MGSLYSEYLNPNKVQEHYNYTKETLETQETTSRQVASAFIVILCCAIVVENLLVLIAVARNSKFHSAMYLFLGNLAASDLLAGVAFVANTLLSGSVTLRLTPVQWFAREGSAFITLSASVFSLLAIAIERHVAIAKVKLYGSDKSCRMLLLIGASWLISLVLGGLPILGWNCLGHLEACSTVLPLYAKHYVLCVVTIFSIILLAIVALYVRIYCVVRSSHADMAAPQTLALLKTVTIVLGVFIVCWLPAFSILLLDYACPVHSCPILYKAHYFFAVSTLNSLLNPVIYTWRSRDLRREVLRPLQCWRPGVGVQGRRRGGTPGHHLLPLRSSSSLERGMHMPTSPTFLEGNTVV
S1P2 agonist: S1P2 receptor agonists, primary screen, cell-based; S1P2-expressing cell line, agonist reporter read-out; Sphingosine 1-phosphate receptor 2 (Homo sapiens), O95136; hit rate 0.46% among 97,000; activation, % at 4.5 µM; in the data active = activation above about 16%
Of the large screens only hits and unclear results are named; the others gave an inactive call.

O=C(NC(Cc1ccccc1)C(=O)O)/C(=C/c1ccc(F)cc1)NC(=O)c1ccccc1 (configuration not stated)	none (no result: PTPN22 inh 2, LYP act, S1P2 antag, S1P2 agonist)
CN(C)CCNc1oc(/C=C/c2ccccc2)nc1C#N	none (no result: PTPN22 inh 2, LYP act, S1P2 antag, S1P2 agonist)
CCCn1c(NCc2cccc(OC)c2OC)nc2ccccc21	none
CCCn1c(Nc2ccc(Cl)cc2)nc2ccccc21	PTPN22 inh 2 38
CCCn1c(NCc2c[nH]c3ccccc23)nc2ccccc21	S1P2 agonist 21
Cn1c(CN2CCCC2)nc2cc(NC(=O)COc3ccc([N+](=O)[O-])cc3)ccc21	none (no result: PTPN22 inh 2, LYP act, S1P2 antag, S1P2 agonist)
Cc1ccc(-n2nc3c([n+]2[O-])CCc2c-3no[n+]2[O-])cc1	GALR2 antag 49 (no result: PTPN22 inh 2, LYP act, S1P2 antag, S1P2 agonist)
COc1ccc(Cn2c(-c3ccco3)nc3oc4cc(OC)ccc4c(=O)c3c2=O)cc1	S1P2 agonist 79
CN1CCN(Cc2nc3ccccc3c(=O)n2Cc2nc(-c3ccccc3F)cs2)CC1	none (no result: PTPN22 inh 2, LYP act, S1P2 antag, S1P2 agonist)
COc1cc(-c2nnc(COC(=O)c3c4c(nc5ccccc35)CCCC4)o2)cc(OC)c1OC	S1P2 agonist 43
COc1ccc(C2C(=O)N(C3CCCCC3)CC(=O)N2C2CCCCC2)cc1 (configuration not stated)	PTPN22 inh 2 25
Cc1nc(C)c(C(=O)NNS(=O)(=O)c2ccc3ccccc3c2)s1	none (no result: PTPN22 inh 2, LYP act, S1P2 antag, S1P2 agonist)
COc1ccc(C2C=C(c3ccc(Cl)cc3)Nc3nc(NC(C)=O)nn32)cc1 (configuration not stated)	none
C=CCNC(=S)NNC(=O)c1cccn(Cc2ccc(Cl)c(Cl)c2)c1=O	PTPN22 inh 2 28
CC1=C(C(=O)Nc2ccc(F)cc2)C(c2ccc(C)o2)C2=C(CC(C)(C)CC2=O)N1 (configuration not stated)	S1P2 agonist 21
Cc1nnc2sc(-c3ccc(NC(=O)c4ccc(-c5ccc(Cl)cc5Cl)o4)cc3)nn12	PTPN22 inh 2 32
Cc1nc2ccccc2cc1OCc1ccccc1	none
Cc1ccc(Cn2c(=N)c(C(=O)NCc3ccco3)cc3c(=O)n4ccccc4nc32)cc1	PTPN22 inh 2 31, GALR2 ag 6.8, S1P2 agonist 24
CCCc1nc(N)c(C#N)c(N)c1C#N	S1P2 agonist 17
Nc1ccccc1-c1nnc(-c2ccc(-c3ccccc3)cc2)o1	S1P2 agonist 20
CCOC(=O)C1=C(C)OC(N)=C(C#N)C1c1c(C)nn(-c2ccc(C)cc2)c1Cl (configuration not stated)	PTPN22 inh 2 33
CCCCN(CC)CCCNC(=S)Nc1ccc2nc3n(c(=O)c2c1)CCCCC3	none (no result: PTPN22 inh 2, LYP act, S1P2 antag, S1P2 agonist)
O=C(Nc1cccn(Cc2c(Cl)cccc2Cl)c1=O)c1ccccc1Cl	none
COc1ccc(C2=CC(c3ccc(Cl)cc3)n3cnnc3N2)cc1OC (configuration not stated)	GALR2 antag 38 (no result: PTPN22 inh 2, LYP act, S1P2 antag, S1P2 agonist)
COc1ccc(C2C=C(c3cccs3)Nc3nc(CCCO)nn32)cc1 (configuration not stated)	GALR2 antag 30
O=C(NCc1ccco1)c1cccn2c(=O)c3cc4ccccc4cc3nc12	none
O=C(CNC(=O)c1ccccc1F)NCCOc1ccccc1Cl	none (no result: PTPN22 inh 2, LYP act, S1P2 antag, S1P2 agonist)
CC(=O)NC1=NN(C(C)=O)C(C)(CCS(=O)(=O)c2ccc(Br)cc2)S1 (configuration not stated)	GALR2 ag 6.9 (no result: PTPN22 inh 2, LYP act, S1P2 antag, S1P2 agonist)
COCCn1c(N)c(C#N)c2nc3ccccc3nc21	none
COCCCn1c(N)c(-c2nc3ccccc3n2C)c2nc3ccccc3nc21	none
O=S1(=O)C=C(Sc2nc3ccccc3s2)c2ccccc21	GALR2 antag 74 (no result: PTPN22 inh 2, LYP act, S1P2 antag, S1P2 agonist)
CC(=O)NN1C(=O)/C(=C/c2ccc(C(C)C)cc2)SC1=S	none (no result: PTPN22 inh 2, LYP act, S1P2 antag, S1P2 agonist)
CO/C=C\C=C/c1nnn(-c2ccc(Cl)cc2)n1	none (no result: PTPN22 inh 2, LYP act, S1P2 antag, S1P2 agonist)
O=C(CSc1nnc(Nc2ccccc2)s1)NN1C(=O)NC2(CCCCC2)C1=O	none (no result: PTPN22 inh 2, LYP act, S1P2 antag, S1P2 agonist)
N#Cc1c(N)n(CCOC(=O)c2cccc(Br)c2)c2nc3ccccc3nc12	none
CCCC(=O)OCCNc1cc(Sc2nccn2C)c2nonc2c1[N+](=O)[O-]	GALR2 ag 6.2 (no result: PTPN22 inh 2, LYP act, S1P2 antag, S1P2 agonist)
Cc1ccc(-c2csc3ncnc(Sc4nnc(CN5CCCCCC5=O)o4)c23)cc1	GALR2 antag 27, S1P2 antag 52
O=[N+]([O-])c1ccc(O)c(/C=N/Nc2ccccn2)c1	GALR2 ag 6.2 (no result: PTPN22 inh 2, LYP act, S1P2 antag, S1P2 agonist)
COc1ccc(C2=Nn3c(nnc3C3CCCCC3)SC2)cc1OC	S1P2 agonist 36
COC(=O)C1=C(C)OC(N)=C(C#N)C1c1c(C)nn(-c2ccccc2)c1Cl (configuration not stated)	none
O=C1CC(SC(=Nc2ccccc2)Nc2ccccc2)C(=O)N1c1cccc2ccccc12 (configuration not stated)	none
Cc1ccc(NC(=S)NCCc2ccc(S(N)(=O)=O)cc2)c(C)c1	S1P2 agonist 102
CCCC(=O)Nc1ccc(N2CCN(C(=O)c3ccccc3C)CC2)cc1	GALR2 antag 33
O=S(=O)(C/C(=C/CO)S(=O)(=O)c1ccccc1)c1ccccc1	GALR2 antag 82, S1P2 antag 80
c1ccc2nc3c(nc2c1)c1ccccc1n3CCN1CCOCC1	none
CC(C(=O)O)c1ccc(N2Cc3ccccc3C2=O)cc1 (configuration not stated)	none (no result: PTPN22 inh 2, LYP act, S1P2 antag, S1P2 agonist)
Cc1cc(-c2nnc3n2N=C(c2ccc(-c4ccccc4)cc2)CS3)n[nH]1	none
CC(=O)N(c1nc(CCl)cs1)c1c(C)cc(C)cc1C	none (no result: PTPN22 inh 2, LYP act, S1P2 antag, S1P2 agonist)
COc1ccc(N2CCn3c2nc2c3c(=O)n(CCCc3ccccc3)c(=O)n2C)c(OC)c1	S1P2 antag 58
C=CCNc1oc(/C=C/c2ccccc2)nc1C#N	GALR2 ag 12, S1P2 agonist 17
Cc1ccc(/C=C/C(=O)Nc2sc3c(c2C#N)CCCC3)o1	GALR2 ag 5.7 (no result: PTPN22 inh 2, LYP act, S1P2 antag, S1P2 agonist)
Cc1ccc(NC(=O)CSc2nc(O)c(Cc3ccccc3)c(=O)n2-c2ccccc2)cc1	none (no result: PTPN22 inh 2, LYP act, S1P2 antag, S1P2 agonist)
N=c1c(C(=O)NCc2ccc(F)cc2)cc2c(=O)n3ccccc3nc2n1CC1CCCO1 (configuration not stated)	GALR2 ag 14, S1P2 agonist 31
CCN1CN(Cc2ccco2)CNC1=S	none (no result: PTPN22 inh 2, LYP act, S1P2 antag, S1P2 agonist)
COc1ccc(OC)c(C2=Nn3c(nnc3C3CCCCC3)SC2)c1	none
COCCn1c(C)cc(/C=C2/NC(=O)N(c3ccc(Cl)cc3)C2=O)c1C	GALR2 ag 7.1 (no result: PTPN22 inh 2, LYP act, S1P2 antag, S1P2 agonist)
